From PubChem BioAssay
ATG4B inhibitor = ATG4B protease inhibitors, primary screen, biochemical, fluorescence, uHTS; ATG4B cleavage of LC3-PLA2, NBD-HPC fluorescence, 1 h; 340,000 tested, 0.51% active; inhibition, % at 8.33 µM; Cysteine protease ATG4B (Homo sapiens), Q9Y4P1; in the data active = inhibition above about 40%
PP1 inh = PP1-alpha phosphatase inhibitors, primary screen, counter-screen for PP5 inhibitor project, biochemical, fluorescence, OMFP substrate, single point; purified PP1alpha; inhibition, % at 6.7 µM; 320,000 tested, 0.9% active; Serine/threonine-protein phosphatase PP1-alpha catalytic subunit (Homo sapiens), P62136;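 active = inhibition above the mean inhibition of all tested compounds plus 3 SD, computed separately for each screening campaign, cut at about 15% in these data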
PP5 primary = PP5 phosphatase inhibitors, primary screen, biochemical, fluorescence | purified PP5c, OMFP substrate fluorescence | Serine/threonine-protein phosphatase 5 (Homo sapiens), P53041 | inhibition, % at 6.7 µM | 320,000 tested, 0.18% active;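 active = inhibition above the campaign's mean inhibition across all tested compounds plus 3 SD, cut at about 9.5% in these data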
Target sequence (P53041 whole entry, looked up): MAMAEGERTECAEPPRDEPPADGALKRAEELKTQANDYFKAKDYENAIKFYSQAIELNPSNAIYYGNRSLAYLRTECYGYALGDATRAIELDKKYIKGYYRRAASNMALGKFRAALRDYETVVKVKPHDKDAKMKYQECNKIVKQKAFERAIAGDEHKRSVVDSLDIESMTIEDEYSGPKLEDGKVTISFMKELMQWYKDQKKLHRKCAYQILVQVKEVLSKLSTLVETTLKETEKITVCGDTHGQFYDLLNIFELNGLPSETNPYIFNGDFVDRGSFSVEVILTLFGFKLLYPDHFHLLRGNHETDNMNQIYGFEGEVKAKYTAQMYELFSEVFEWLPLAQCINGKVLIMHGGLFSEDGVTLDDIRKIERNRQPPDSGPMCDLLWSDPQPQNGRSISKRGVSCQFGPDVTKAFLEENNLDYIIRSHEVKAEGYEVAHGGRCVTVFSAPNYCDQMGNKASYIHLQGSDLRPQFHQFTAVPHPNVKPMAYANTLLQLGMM
H9c2 protect = cardioprotection against H2O2-induced cell death, primary screen, uHTS, H9c2 cells, ATPLite luminescence; H9c2 cardiomyocytes, H2O2 injury protection, 2 h; protection from H2O2 cell death, % at 20 µM; 360,000 tested, 0.63% active;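 active = compounds giving at least 50% protection of heart cells from peroxide-induced death in the single-dose screen, raw or plate-pattern-corrected value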
ATG4B conf = ATG4B protease inhibitors, retest, confirmation, biochemical, fluorescence, single concentration; shares compounds with ATG4B inhibitor; ATG4B protease fluorescent substrate cleavage assay; inhibition, % at 8.33 µM; 320 tested, 92% active; in the data active = inhibition above about 39%
PLA2 counter = PLA2 enzyme inhibition, counter-screen for ATG4B inhibitor project, biochemical, single concentration, uHTS hits; shares compounds with ATG4B inhibitor; AID 588402, 2011; inhibition, % at 8.33 µM; purified PLA2, NBD-C6-HPC fluorescence, 45 min; 1,600 tested, 66% active; in the data active = inhibition above about 50%
Target sequence (P04054 whole entry, looked up): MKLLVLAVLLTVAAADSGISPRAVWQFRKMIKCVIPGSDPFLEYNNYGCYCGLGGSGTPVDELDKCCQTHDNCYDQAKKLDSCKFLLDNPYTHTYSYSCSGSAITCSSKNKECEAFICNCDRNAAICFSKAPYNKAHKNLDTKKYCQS
Each line names hits and unclear results; the compound was inactive in the other large screens (follow-up assays come after a bar, where shown). Hits are enriched below; roughly 1.9% of the tested compounds scored in any of these assays.

O=C(NCC1CCCN1S(=O)(=O)c1cccs1)c1ccccc1F (centres undefined)	none
CN(C)c1ccc(C=Nc2ccc(N(C)C)cc2)cc1	none
O=C1NC(=O)/C(=C\c2cn(CC(=O)N3CCOCC3)c3ccccc23)S1	none
CCOC(=O)c1sc(NC(=O)CCCn2nc([N+](=O)[O-])c(Cl)c2C)c(C(=O)OCC)c1C	ATG4B inhibitor 57 | PLA2 counter 52
O=[N+]([O-])c1cc(Cl)c2cccnc2c1O	none
COc1ccc(N(CC(=O)NCc2ccc(F)cc2)C(=O)c2snc(C(N)=O)c2N)cc1OC	none
CCCCn1c2ccccc2c2cc(CC(N)=O)ccc21	ATG4B inhibitor 62 | PLA2 counter 74
O=C1N/C(=N/NC(=O)c2cccc3ccccc23)S/C1=C\c1ccccc1OCc1ccccc1	ATG4B inhibitor 91 (no result: PP1 inh, PP5 primary) | PLA2 counter 91
Cc1snc(S(=O)(=O)/C(C#N)=N\Nc2ccccc2)c1C#N	none
O=S(=O)(c1cccc(Br)c1)N1CCN(c2ccnc3cc(Cl)ccc23)CC1	none
O=C(Nc1ccc(Cl)cc1)Nc1ccccc1CC[N+](=O)[O-]	ATG4B inhibitor 65 | PLA2 counter 71
CC1(c2ccc(Cl)cc2Cl)NC(=O)N(CC(=O)NC2CCCCC2)C1=O (centres undefined)	none
Cc1ccc2[nH]c(=O)c(CN(Cc3cccs3)Cc3nnnn3Cc3ccccc3)cc2c1	ATG4B inhibitor 52 | PLA2 counter 65
S=C(NCCC(c1ccccc1)c1ccccc1)Nc1cccc(Cl)c1	ATG4B inhibitor 46 | PLA2 counter 70
Cc1cc(N/N=C/c2cccc([N+](=O)[O-])c2)nc(-n2nc(C)cc2C)n1	none
CCn1c(C(=O)N2CCc3ccccc3C2)cc2oc3ccccc3c21	ATG4B inhibitor 43 | PLA2 counter 72
CC(C(=O)N1CCc2ccccc21)N1CCN(c2cccc(C(F)(F)F)c2)CC1 (centres undefined)	none
Cc1ccc(N(CC(O)CN2C(=O)NC(C)(C)C2=O)S(=O)(=O)c2ccc(C)cc2)cc1 (centres undefined)	none
O=C(NCc1ccccc1Cl)c1cccc(NC(=O)c2ccccc2)c1	ATG4B inhibitor 48 | PLA2 counter 53
NC(=O)NC[C@@H]1CC[C@@H](Cc2ccc(-c3ccccc3)cc2)O1	ATG4B inhibitor 80 (no result: PP1 inh, PP5 primary) | PLA2 counter 81
Cc1cccc(NC(=O)CSc2nnc(-c3cc(C)n(-c4ccccc4)c3C)o2)c1C	ATG4B inhibitor 41 | PLA2 counter 56
S=C(NCc1ccccc1)Nc1ccc(Oc2ccccc2)cc1	ATG4B inhibitor 57 | PLA2 counter 67
CCN(CC)C(=S)Nc1ccc([N+](=O)[O-])cc1	ATG4B inhibitor 58 | PLA2 counter inactive
Cc1ccccc1CS(=O)(=O)CC(O)CN1CCCC1=O (centres undefined)	none
CC(=O)CSc1nc2c(c(=O)[nH]c(=O)n2C)n1CCCc1ccccc1	none
Fc1ccc(NC(=S)Nc2ccc(F)c(Cl)c2)cc1Cl	ATG4B inhibitor 72 | PLA2 counter 76
COC(=O)c1c(NC(=O)CS(=O)(=O)c2ccccc2)sc(C)c1C	none
CCN1CCSc2ccc(C(=O)NCc3ccccc3C)cc21	ATG4B inhibitor 44 | PLA2 counter 59
CCCCNC(=O)C1(C)CCN1C(=O)c1ccc2c(c1)CCO2 (centres undefined)	none (no result: ATG4B inhibitor, PP1 inh, PP5 primary)
COc1ccc(NC(=O)NC[C@@H]2CC[C@@H](Cc3ccc(-c4ccccc4)cc3)O2)cc1	ATG4B inhibitor 40 (no result: PP1 inh, PP5 primary) | PLA2 counter 74
NS(=O)(=O)c1ccc(CCNC(=O)c2ccc(OCC3CCCO3)cc2)cc1 (centres undefined)	none
O=C(CSc1nnc(-c2cc3ccccc3cc2O)n1Cc1ccco1)N1CCc2ccccc2C1	ATG4B inhibitor 41 | PLA2 counter 54
NC(=O)c1ccc(CSc2nc3ccccc3s2)cc1	ATG4B inhibitor 51 | PLA2 counter 59
O=C(/C=C/c1ccccc1O)c1ccc(Cl)cc1	ATG4B inhibitor 69, PP1 inh 17 | PLA2 counter 88
Cc1ccc(C(=O)Oc2cccc(NC(=O)c3ccccc3)c2)cc1C	ATG4B inhibitor 49 | PLA2 counter 59
O=C(CCn1c2c(c3ccccc31)CCCC2)NNC(=O)c1ccc(Cl)c([N+](=O)[O-])c1	ATG4B inhibitor 52 | PLA2 counter 61
Cc1ccc(-n2nnnc2SCC(=O)N2CCc3ccccc3C2)c(C)c1	ATG4B inhibitor 44 | PLA2 counter inactive
Cn1c(-c2ccccc2)cc(=O)c2ccccc21	none
CC1=CC=CN2C1=NC(=O)CC2(C)C(=O)N(CC(=O)NC1CCCC1)c1cc(C)cc(C)c1 (centres undefined)	none
CC[C@]12c3[nH]c4ccc(Cl)cc4c3CCN1C(=O)[C@@H](CC(=O)NC/C=C(\C)CCC=C(C)C)C[C@@H]2C(=O)N1CCN(C(=O)c2ccco2)CC1	none (no result: PP1 inh, PP5 primary)
COc1ccc(S(=O)(=O)N2CCOCC2)cc1NC(=O)COC(=O)C1CC1C (centres undefined)	none
Cc1cn(C2CC(O)C(CO)O2)c(=O)n(Cc2ccccc2)c1=O (centres undefined)	none (no result: PP1 inh, PP5 primary)
COc1ccc([C@H]2C[C@H](n3cc(C4CC4)nn3)[C@@H](O)CN2CC2CCCCC2)cc1	none (no result: ATG4B inhibitor, PP1 inh, PP5 primary)
Fc1cccc(NC(=S)NCc2ccccc2Cl)c1	ATG4B inhibitor 40 | PLA2 counter inactive
COc1cccc(NS(=O)(=O)c2ccc3c(c2)C2C=CCC2C(c2ccc(C(=O)O)cc2)N3)c1 (centres undefined)	ATG4B inhibitor 67 | ATG4B conf 62 | PLA2 counter inactive
COc1ccc2c(c1)C(CC(=O)NN)CCC2 (centres undefined)	none (no result: PP1 inh, PP5 primary)
Cc1ccc(Cn2nnc3c(=O)[nH]c(C4CCN(S(=O)(=O)c5ccc(C)cc5)CC4)nc32)cc1	none
Cn1c(C(=O)N2CCc3ccccc3C2)cc2oc3ccccc3c21	ATG4B inhibitor 59 | PLA2 counter 64
COc1ccccc1C(O)P(=O)(OCC(C)C)c1ccc(N(C)C)cc1 (centres undefined)	none
Brc1ccccc1OCCCN1CCCCCC1	none
O=C(O)[C@H](Cc1ccccc1)N1C(=O)c2c(Cl)c(Cl)c(Cl)c(Cl)c2C1=O	none
Cc1ccc(NC(=O)c2ccccc2)cc1C	none
CC(Sc1ccc(Cl)cc1)C(=O)Nc1ccccc1-c1ccccc1 (centres undefined)	ATG4B inhibitor 50 | ATG4B conf 71 | PLA2 counter inactive
CC1=Nn2c(nnc2-c2cc(-c3ccccc3)n[nH]2)SC1	none
Cc1ccc([C@@H]2CC=C(C(=O)O)[C@H](c3ccc(Cl)cc3)N2S(=O)(=O)c2ccc(C)cc2)cc1	none
Cc1ccc(N(CC(=O)NCc2ccc(F)cc2)C(=O)c2snc(C(N)=O)c2N)cc1C	ATG4B inhibitor 60 | PLA2 counter 57
N#CCC(=O)Nc1ccc(C(=O)NCc2cccc(Cl)c2)cc1	ATG4B inhibitor 53 | PLA2 counter 71
CN1C[C@@H]2[C@@H]3C(=O)N(C)C(=O)[C@@H]3[C@](C)(C1=O)N2C(=O)c1ccc(Cl)c(Cl)c1	none (no result: PP1 inh, PP5 primary)
O=C1NC(=O)/C(=C/c2ccccc2Oc2ccc(Cl)cc2)S1	ATG4B inhibitor 48 | ATG4B conf 59 | PLA2 counter inactive
O=C(c1ccc(OC2CCN(Cc3ccccc3OC(F)F)CC2)cc1)N1CCCC1	ATG4B inhibitor 42 | PLA2 counter 52
COc1ccc(-c2noc(-c3ccccc3C(=O)Nc3cccnc3)n2)cc1OC	none
